Results filed as inconclusive are left out. Active and inactive are the calls of the source. The call rests on the fitted dose curve; in most records, active means well fitted inhibition curve with a large enough effect; inconclusive means small, poorly fitted or top-dose-only effect; inactive means flat fitted curve, though single readings scatter.
Assays:
Experiment in all cases: qHTS profiling for inhibitors of Plasmodium falciparum proliferation (AID 504749); further: nearly all actives have a fitted effect of over 60% in size
Details in all cases: P. falciparum in erythrocytes, SYBR Green DNA, 72 h
3D7 = system: 3D7
Outline: (§1)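 SYBR Green fluorescence of parasite DNA, read after lysis and overnight dark incubation, measured growth over 72 h in erythrocyte culture at 0.3% parasitemia and 2.5% hematocrit. Data normalised to DMSO and 0.29 uM artemisinin, with plate-drift correction.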

7G8 = system: 7G8
Outline: as §1

AA1029 = system: AA1029
Outline: as §1

AS120 = system: AS120
Outline: as §1

ATS189 = system: ATS189
Outline: as §1

ATS95 = system: ATS95
Outline: as §1

C2A = system: C2A
Outline: as §1

CP185 = system: CP185
Outline: as §1

CP191 = system: CP191
Outline: as §1

CP192 = system: CP192
Outline: as §1

CP194 = system: CP194
Outline: as §1

CP201 = system: CP201
Outline: as §1

CP203 = system: CP203
Outline: as §1

CP211 = system: CP211
Outline: as §1

CP215 = system: CP215
Outline: as §1

CP217 = system: CP217
Outline: as §1

CP237 = system: CP237
Outline: as §1

CP238 = system: CP238
Outline: as §1

CP247 = system: CP247
Outline: as §1

CP250 = system: CP250
Outline: as §1

Measured: Potency
Potency means the concentration at half of the fitted maximal effect.

CC(=O)O[C@H]1C(=O)[C@@]2(C)[C@H]([C@H](OC(=O)c3ccccc3)[C@]3(O)C[C@H](OC(=O)[C@H](O)[C@@H](NC(=O)c4ccccc4)c4ccccc4)C(C)=C1C3(C)C)[C@]1(OC(C)=O)CO[C@@H]1C[C@@H]2O
active: 3D7 282 nM | 7G8 398 nM | AA1029 562 nM | AS120 398 nM | ATS189 631 nM | ATS95 631 nM | C2A 355 nM | CP185 199 nM | CP191 178 nM | CP192 675 nM | CP194 675 nM | CP201 953 nM | CP203 849 nM | CP211 478 nM | CP215 1350 nM | CP217 562 nM | CP237 708 nM | CP238 251 nM | CP247 355 nM | CP250 708 nM

CC[C@]1(O)CC2CN(CCc3c([nH]c4ccccc34)[C@@](C(=O)OC)(c3cc4c(cc3OC)N(C)[C@H]3[C@@](O)(C(=O)OC)[C@H](OC(C)=O)[C@]5(CC)C=CCN6CC[C@]43[C@@H]65)C2)C1 (stereo not given in full)
active: 3D7 794 nM | 7G8 1120 nM | AA1029 1410 nM | AS120 2510 nM | ATS189 4470 nM | ATS95 3550 nM | C2A 2820 nM | CP185 3550 nM | CP191 2820 nM | CP192 4260 nM | CP194 3010 nM | CP201 4780 nM | CP203 4260 nM | CP211 1510 nM | CP215 2130 nM | CP217 3980 nM | CP237 158 nM | CP238 3160 nM | CP247 355 nM | CP250 3550 nM

Reference: PubChem BioAssay (NCATS)
